Experiment: inducers of human heat shock response, cell-based, HSE luciferase (AID 1611)
Conditions: human cells, HSE-luciferase heat shock reporter; stronger effect = higher value
NCC(CC(=O)O)c1ccc(Cl)cc1 (centres undefined) showed a fold change of 1.37. In the case of CNC1(c2ccccc2Cl)CCCCC1=O (centres undefined), the fold change is reported as 1.39. Clc1ccc(CSC(Cn2ccnc2)c2ccc(Cl)cc2Cl)cc1 (centres undefined) showed a fold change of 0.83. NC(=O)CN1CCCC1=O gave a fold change of 0.86. For C[C@H]1O[C@@H](O[C@H]2[C@@H](O)C[C@H](O[C@H]3[C@@H](O)C[C@H](O[C@H]4CC[C@]5(C)C6CC[C@]7(C)[C@@H](C8=CC(=O)OC8)CC[C@]7(O)C6CC[C@@H]5C4)O[C@@H]3C)O[C@@H]2C)C[C@H](O)[C@@H]1O (some centres undefined), the fold change was 78. Compound [N-]=[N+]=CC(=O)OCC(N)C(=O)O (centres undefined) has a fold change of 1.29. Work on COc1ccc2c(c1OC)C(=O)O[C@H]2[C@H]1c2cc3c(cc2CCN1C)OCO3 yielded a fold change of 0.8. Work on NCC(O)c1ccc(O)cc1 (centres undefined) yielded a fold change of 1.61. CC1[C@H](C)OC(=O)CC(O)CC(O)CC(O)CCC(O)C(O)C[C@]2(O)CC(O)C(C(=O)O)C(CC(OC3O[C@H](C)[C@@H](O)[C@H](N)[C@@H]3O)/C=C/C=C/C=C/C=C/CC/C=C/C=C/[C@H](C)[C@H]1O)O2 (some centres undefined) showed a fold change of 1.2. With CNC(C)(C)Cc1ccccc1 the fold change was 1.1. In the case of N#CC(O[C@@H]1O[C@H](CO[C@@H]2O[C@H](CO)[C@@H](O)[C@H](O)[C@H]2O)[C@@H](O)[C@H](O)[C@H]1O)c1ccccc1 (some centres undefined), the fold change is reported as 0.7. For Clc1ccc(COC(Cn2ccnc2)c2ccc(Cl)cc2Cl)cc1 (centres undefined), the fold change was 1.04. In the case of CN(C)[C@@H]1C(=O)C(C(N)=O)=C(O)[C@@]2(O)C(=O)C3=C(O)c4c(O)cccc4[C@@](C)(O)[C@H]3[C@H](O)[C@@H]12, the fold change is reported as 1.27. In the case of O=c1[nH]oc2c1CCNC2, the fold change is reported as 1.02. CC(=O)C1=C(O)C2C3c4c[nH]c5cccc(c45)CC3C(C)(C)N2C1=O (centres undefined) gave a fold change of 1.11. Work on C[C@@H]([C@H](O)c1ccccc1)N(C)C yielded a fold change of 1.08. Work on CCN1C[C@@]2(COC)C3[C@@H](OC)[C@H]4[C@@H]1[C@]3(C(OC)C[C@H]2O)C1C[C@@]2(O)[C@H](OC(=O)c3ccccc3)C1[C@]4(OC(C)=O)[C@@H](O)[C@@H]2OC (some centres undefined) yielded a fold change of 0.98. With CC(=O)OC1CN2CCC1CC2 (centres undefined) the fold change was 0.77. Work on CC(=O)OCC1=C(C(=O)O)N2C(=O)[C@@H](NC(=O)CCCC(N)C(=O)O)C2SC1 (some centres undefined) yielded a fold change of 0.85. Compound CC(=O)Nc1cc([As](=O)(O)O)ccc1O has a fold change of 0.73. C#CC1(O)CCC2C3CCC4=CC(=O)CCC4(C)C3CCC21C (centres undefined) gave a fold change of 0.91. With O=P1(N(CCCl)CCCl)NCCCO1 (centres undefined) the fold change was 0.79. Cc1cc2c(C(C)C)c(O)c(O)c(C=O)c2c(O)c1-c1c(C)cc2c(C(C)C)c(O)c(O)c(C=O)c2c1O gave a fold change of 0.95. Compound CCCCC[C@H]1C(=O)O[C@H](C)[C@H](NC(=O)c2cccc(NC=O)c2O)C(=O)O[C@@H](C)[C@@H]1OC(=O)CC(C)C has a fold change of 0.64. Work on C=CCN1CC[C@]23c4c5ccc(O)c4OC2C(=O)CC[C@@]3(O)[C@H]1C5 (some centres undefined) yielded a fold change of 1.1. With CCC1(CC)C(=O)C=CNC1=O the fold change was 1.24. CC(CCc1ccccc1)NC(C)C(O)c1ccc(O)cc1 (centres undefined) showed a fold change of 1.23. For C[C@H](N)[C@H](O)c1ccc(O)c(O)c1, the fold change was 1.53. CNC(C)C(O)c1ccccc1 (centres undefined) showed a fold change of 0.96. With COc1cc([C@@H]2c3cc4c(cc3[C@H](O)[C@H]3COC(=O)[C@H]23)OCO4)cc(OC)c1OC the fold change was 0.57. C=C[C@H]1CN2CC[C@H]1C[C@@H]2[C@H](O)c1ccnc2ccccc12 showed a fold change of 1.18. CC[C@@H]1/C=C/C=C/C[C@H](C)[C@@H](O)[C@](C)(O)C(=O)[C@H](C)[C@@H](O)[C@H](C)C(=O)[C@H](C)[C@@H](O)[C@H](C)/C=C/C(=O)O[C@H]2[C@@H](C)[C@@H](CC1)O[C@@]1(CC[C@@H](C)[C@@H](C[C@H](C)O)O1)[C@@H]2C gave a fold change of 1.06. In the case of CN(C)[C@@H]1C(=O)C(C(N)=O)=C(O)[C@@]2(O)C(=O)C3=C(O)c4c(O)ccc(Cl)c4[C@@](C)(O)[C@H]3C[C@@H]12, the fold change is reported as 0.9. CCCCCCCCCCCCCCCC[N+](C)(C)C gave a fold change of 0.93. For CC(=O)[O][Hg][c]1ccccc1, the fold change was 1.14. Compound C[C@@H]1C[C@@H]([C@H](O)CC2CC(=O)NC(=O)C2)C(=O)[C@@H](C)C1 has a fold change of 0.84. N#C/C(=C\c1ccc(O)cc1)C(=O)O showed a fold change of 1.34. Clc1ccc(COC(Cn2ccnc2)c2ccc(Cl)cc2Cl)c(Cl)c1 (centres undefined) showed a fold change of 0.8. O=[N+]([O-])c1cc(O)c(O)c([N+](=O)[O-])c1 gave a fold change of 0.87.

Reference: PubChem BioAssay AID1611 (NINDS Approved Drug Screening Program, 2009)
